Several values for one entry are separate records, joined by “and”; a condition that tells them apart may be missing. Identical values can stand only once. Activity calls are given as the source filed them. Unless noted, the rule behind the calls is not given here.
Legend:
[1] = compounds altering circadian rhythm period length – cell-based, LOPAC library, luminescence reporter (AID 2774); conditions: circadian reporter cells, at 7 µM, actives lie on both sides;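 note: values are relative to mean of DMSO wells on each plate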
[2] = P. berghei load reduction in hepatocytes – cell-based, HepG2, luciferase luminescence, HepG2 viability, primary screen (AID 624349; in the data active = parasite load remaining mostly below about 12%, no sharp cut-off; inactive = mostly above about 10%;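 note: 100% = mean of DMSO negative control wells on the same plate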); conditions: P. berghei liver stage in HepG2, luciferase luminescence, concentration not given here; parasite load remaining: stronger effect = lower value; viability: measured here: HepG2 viability without parasites
[3] = tested on: Hepatitis C virus NS3 helicase; assay: blockers of NS3h binding to ssDNA – biochemical, fluorescence polarization, LOPAC1280 library, primary screen (AID 687035; in the data active = inhibition above about 37%); conditions: Purified HCV NS3 helicase, Cy5-dT15 ssDNA binding fluorescence polarization; stronger effect = higher value; concentration not given here
[4] = compounds altering Cy5-DNA-NS3h complex signal – biochemical, LOPAC1280, artefact control for HCV NS3 helicase inhibitor project (AID 687037); conditions: Cy5-DNA-NS3h complex fluorescence interference counterscreen
[5] = tested on: Aerobactin synthetase IucA (Klebsiella pneumoniae); assay: inhibition of K. pneumoniae IucA enzyme – biochemical, Tocris library, absorbance (AID 1345561); conditions: purified IucA enzyme assay, absorbance (OD) read-out; stronger effect = lower value;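 tested at 8 µM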;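 note: 100% = enzyme without compound and 0% = no enzyme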
[6] = viability loss with induced miR-34 in A549 – imaging, A549 dox-inducible miR-34, nuclei and caspase counts, primary screen (AID 1347080;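 active = compounds whose cell count with miR-34 switched on is under 0.7 times the count with it off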); conditions: A549 miR-34 inducible, Hoechst nuclei count, 48 h
[7] = blockers of cellular phospholipid synthesis – cell-based, LOPAC library, screen 4, primary screen (AID 1347384); conditions: animal cells, phospholipid biosynthesis inhibition screen; at 10 µM
[8] = MELAS cybrid and Rieske KO viability enhancers – cell-based, MELAS cybrids, Rieske KO mouse fibroblasts, CellTiter-Glo, primary screen (AID 1508586;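 active = mean z-score across replicates of 1.96 or higher in either the MELAS or the Rieske mutant cell line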;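 note: z relative to plate mean and SD of compound and empty wells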); conditions: low glucose
[9] = galactose survival enhancers in mitochondrial complex I cybrids – cell-based, galactose medium, ATP luminescence, primary screen (AID 1645843;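 active = z-score of at least 1.8 in each of two replicates, scored against plate mean and spread of sample wells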;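 note: positive z means more ATP and so rescue of galactose-driven cybrid death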); conditions: complex I mutant cybrid cells, 72 h, stronger effect = higher value
[10] = chitosan synthesis blockers in C. neoformans – flow cytometry, Cibacron Brilliant Red staining (AID 1347148); conditions: Cryptococcus neoformans chitosan, stronger effect = lower value; at 10 µM unless noted;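 note: compound exposure lasted three days at 37 degrees C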
[11] = compounds altering viability of human ES cells (AID 493140); conditions: human embryonic stem cell survival screen; stronger effect = higher value;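 note: cells exposed to compounds for four days before counting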
[12] = compounds altering HSF1 focus formation in cells – imaging, Selleck Cancer Library (AID 1347162; in the data active = plate-normalised HSF1 focus index below about 0.46); conditions: human cells, HSF1 nuclear foci imaging, at 10 µM; SSMD: measured here: HSF1 foci SSMD mean; cell count: measured here: cell number; plate-normalised HSF1 focus index: stronger effect = lower value
[13] = stronger effect = lower value, cell number ratio, induced over uninduced
[14] = measured here: relative caspase fold change +Dox/-Dox
[15] = measured here: total cells with miR-34 induction, stronger effect = lower value
[16] = measured here: total cells without miR-34 induction
[17] = MELAS cybrid survival, CellTiter-Glo 48 h, stronger effect = higher value
[18] = Rieske KO mouse fibroblast survival, CellTiter-Glo 72 h

SMILES	period change [1]	parasite load remaining [2]	viability [2]	inhibition [3]	fluorescence ratio (interference) [4]	remaining activity [5]	fold change [6, 13]	fold change [6, 14]	cell count [6, 15]	cell count [6, 16]	outcome [7]	z-score [8, 17]	z-score [8, 18]	z-score [9]	fold fluorescence [10]	survival [11]	SSMD [12]	cell count [12]	plate-normalised HSF1 focus index [12]
CC(C)NC[C@H](O)COc1ccc(CC(N)=O)cc1	-0.06 h (inactive)	111% (inactive)	102%	-2% (inactive)	1 (inactive)	87% (inactive)	1.04 (inactive) and 0.889 (inactive) and 0.97 (inactive)	1.51 and 1.14 and 0.697	7050 and 9340 and 9400	6770 and 10500 and 9690	inactive	-0.419 (inactive)	-1.01	0.305 (inactive) and -0.32 (inactive)					
Clc1cccc(Nc2nnc(-c3ccccc3)c3ccccc23)c1						100% (inactive)	0.991 (inactive) and 0.925 (inactive)	0.939 and 0.863	1790 and 6180	1810 and 6680				-1.22 (inactive)	8.57 [at 150.7 µM] (inactive)				
COC(=O)c1c(C)[nH]c(C)c1C(=O)c1ccccc1Cc1ccccc1	0.045 h (inactive)			-1% (inactive)	1 (inactive)	110% (inactive)	0.994 (inactive) and 1.2 (inactive) and 0.953 (inactive)	0.778 and 0.775 and 0.777	7970 and 5070 and 7630	8020 and 4240 and 8010	inactive			-0.58 (inactive) and -0.485 (inactive)	5.89 [at 143.9 µM] (inactive)				
O=C1C(SCCO)=C(SCCO)C(=O)c2ccccc21	-0.12 h (inactive)			-3% (inactive)	1 (inactive)	112% (inactive)	1.25 (inactive) and 0.776 (inactive) and 0.848 (inactive)	0.902 and 1.05 and 1.12	1490 and 1050 and 1210	1190 and 1350 and 1420	inactive			-1.04 (inactive) and -0.82 (inactive)	6.37 [at 161.1 µM] (inactive)				
CC(C)(C)n1nc(-c2ccc(Cl)cc2)c2c(N)ncnc21						92.2% (inactive)	1.17 (inactive) and 0.851 (inactive) and 0.882 (inactive)	0.727 and 0.97 and 0.665	797 and 2420 and 4980	682 and 2850 and 5640		0.749 (inactive)	-0.167	1.28 (inactive)	4.87 [at 165.7 µM] (inactive)	53.1 (inactive)			
O=c1[nH]c2cc([N+](=O)[O-])c([N+](=O)[O-])cc2[nH]c1=O	0.075 h (inactive)			-4% (inactive)	1 (inactive)	109% (inactive)	0.955 (inactive) and 0.937 (inactive)	1 and 0.778	9840 and 7960	10300 and 8490	inactive			-0.11 (inactive) and 0.22 (inactive)					
CN(C(=O)CCCOc1ccc2[nH]c(=O)ccc2c1)C1CCCCC1	-0.015 h (inactive)	30.5% (inactive)	71.5%	-1% (inactive)	1 (inactive)	117% (inactive)	1.04 (inactive) and 0.982 (inactive) and 0.9 (inactive)	2.05 and 0.725 and 1.16	8910 and 7180 and 9490	8530 and 7310 and 10500	inactive	0.542 (inactive)	-0.471	-0.385 (inactive) and 0.22 (inactive) and -0.02 (inactive)					
CC(C)(C)c1ccc(S(=O)(=O)/C=C/C#N)cc1	-0.05 h (inactive)			-4% (inactive)	0.9 (inactive)	114% (inactive)	0.996 (inactive) and 0.965 (inactive)	0.975 and 1.39	4040 and 1980	4060 and 2060	inactive			-1.5 (inactive) and -1.04 (inactive)			-5.26	6870	0.733 (inactive)
Fc1cccc(/C=N/N=C/c2cccc(F)c2)c1						113% (inactive)	1.08 (inactive) and 0.921 (inactive)	1.02 and 0.755	11300 and 8600	10400 and 9330	inactive			0.64 (inactive) and 0.415 (inactive)					
CCN(CC)CCCCNc1ncc2cc(-c3c(Cl)cccc3Cl)c(NC(=O)NC(C)(C)C)nc2n1						131% (inactive)	0.841 (inactive) and 1.42 (inactive)	1.06 and 1.08	938 and 569	1110 and 401	inactive			-0.7 (inactive) and -1 (inactive)					
COc1cc2c(CCNC(C)=O)c[nH]c2cc1Cl	-0.08 h (inactive)			-1% (inactive)	1 (inactive)	94.8% (inactive)	1.06 (inactive) and 0.902 (inactive)	2.61 and 0.855	9840 and 8550	9250 and 9470	inactive			0.525 (inactive) and -0.185 (inactive)					
CC(C)(C=O)Cc1cc(C(C)(C)C)c(O)c(C(C)(C)C)c1	0.05 h (inactive)			0% (inactive)	1 (inactive)	125% (inactive)	1.05 (inactive) and 0.927 (inactive)	1.79 and 0.718	9400 and 9850	8980 and 10600	inactive			-1.33 (inactive) and -0.18 (inactive)					
COC(=O)C1=C(C)NC(C)=C([N+](=O)[O-])C1c1ccccc1C(F)(F)F (centres undefined)	0.05 h (inactive)			-5% (inactive)	0.9 (inactive)	124% (inactive)	1.01 (inactive) and 1 (inactive) and 0.845 (inactive)	1.21 and 1.49 and 0.884	9160 and 5080 and 7400	9050 and 5080 and 8750	inactive			-0.7 (inactive) and -0.625 (inactive)					
CCCN(CC1CC1)c1nc(C)nc(Nc2c(Cl)cc(Cl)cc2Cl)c1Cl	0.125 h (inactive)			-2% (inactive)	1 (inactive)	116% (inactive)	1.08 (inactive) and 0.941 (inactive)	0.691 and 0.818	9180 and 7650	8510 and 8120	inactive			-1.02 (inactive) and -0.83 (inactive)					

— PubChem BioAssay
